# From PubChem BioAssay
# RecA intein inh = Mtb RecA intein splicing inhibitors, primary screen, biochemical, fluorescence, HTS; Protein RecA (Mycobacterium tuberculosis (strain ATCC 25618 / H37Rv)), P9WHJ3; 290,000 compounds, 0.75% hits; inhibition, % (no concentration beside the values); cell-free RecA intein splicing; AID 2221, 2009; in the data active means inhibition above about 30%;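 further: 0% = vehicle wells and 100% = reference inhibitor control wells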
# Target sequence (P9WHJ3 whole entry, looked up): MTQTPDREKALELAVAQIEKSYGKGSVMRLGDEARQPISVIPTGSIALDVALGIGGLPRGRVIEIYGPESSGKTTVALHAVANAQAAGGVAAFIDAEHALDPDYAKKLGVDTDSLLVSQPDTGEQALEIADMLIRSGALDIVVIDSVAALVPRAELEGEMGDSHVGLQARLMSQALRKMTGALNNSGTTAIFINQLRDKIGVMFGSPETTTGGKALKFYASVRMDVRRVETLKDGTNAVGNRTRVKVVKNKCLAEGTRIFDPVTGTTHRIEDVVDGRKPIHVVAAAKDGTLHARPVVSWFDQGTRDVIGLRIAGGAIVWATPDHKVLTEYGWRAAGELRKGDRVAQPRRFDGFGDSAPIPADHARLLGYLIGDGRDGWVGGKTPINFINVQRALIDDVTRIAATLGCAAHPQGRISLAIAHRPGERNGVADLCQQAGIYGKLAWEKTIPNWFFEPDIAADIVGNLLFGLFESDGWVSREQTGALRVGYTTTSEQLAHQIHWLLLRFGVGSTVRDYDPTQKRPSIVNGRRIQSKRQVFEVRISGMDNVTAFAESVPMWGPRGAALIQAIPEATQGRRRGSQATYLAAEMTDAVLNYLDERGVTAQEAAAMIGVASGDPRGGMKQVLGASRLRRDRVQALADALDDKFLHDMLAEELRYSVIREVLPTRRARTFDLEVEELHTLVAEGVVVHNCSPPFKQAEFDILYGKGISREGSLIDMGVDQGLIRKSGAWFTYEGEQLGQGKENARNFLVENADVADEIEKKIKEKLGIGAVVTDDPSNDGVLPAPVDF
# Mtb FBA inh = Mtb FBA enzyme inhibitors, primary screen, biochemical, fluorescence, strain H37Rv | purified M. tuberculosis FBA, fluorescence read-out | inhibition, % at 1 µM | 360,000 compounds, 2.3% hits | Fructose-bisphosphate aldolase (Mycobacterium tuberculosis (strain ATCC 25618 / H37Rv)), …; in the data active means inhibition above about 27%;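 further: 0% = vehicle and 100% = reference inhibitor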
# GDH-TPI counter-1 = GDH-TPI coupling enzyme inhibitors, primary screen, artefact control for M. tuberculosis FBA inhibitor project, biochemical, absorbance, full deck | GDH-TPI coupled enzyme counterscreen, NADH absorbance | inhibition, % at 4.8 µM | 360,000 compounds, 1.2% hits;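 further: 0% = DMSO wells and 100% = wells lacking the enzyme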
# CCHFV vOTU inh = CCHFV vOTU protease inhibitors, primary screen, biochemical, Pep-AMC substrate, fluorescence. Crimean-Congo hemorrhagic fever virus L polyprotein viral ovarian tumor (vOTU) protease …. inhibition, % at 11.5 µM. 370,000 compounds, 0.55% hits. AID 651958, 2012; further: 0% = vehicle wells with enzyme and 100% = no enzyme wells
# Mtb bLac sens = beta-lactam sensitization of Mtb H37Rv, H37Rv. M. tuberculosis H37Rv growth with meropenem, percent inhibition. inhibition, % at 25 µM. 330,000 compounds, 0.27% hits. AID 434955, 2010; call rule not given here;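 further: growth measured after seven days incubation then overnight dye step; 0% = bacteria only wells and 100% = bacteria with antibiotic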
# Mtb FBA inh conf = M. tuberculosis aldolase blockers, biochemical, fluorescence, strain H37Rv, confirmation; shares compounds with Mtb FBA inh; purified M. tuberculosis FBA, fluorescence read-out; 5,600 compounds, 78% hits; inhibition, % at 1 µM; in the data active means inhibition above about 27%;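 further: 0% = vehicle wells and 100% = reference inhibitor wells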
# GDH-TPI counter-2 = GDH-TPI coupling enzyme inhibitors, artefact control for M. tuberculosis FBA inhibitor project, biochemical, fluorescence, high throughput; 5,600 compounds, 81% hits; shares compounds with Mtb FBA inh; inhibition, % at 1 µM; AID 652141, 2013; GDH-TPI coupled enzyme counterscreen; in the data active means inhibition above about 10%
# * hit, by the source's call; / = no result given; + = active, no number. Hits are enriched below; roughly 4.2% of the tested compounds scored in any of these assays. Unless noted, no stated cut-off is given here; in the data, active means inhibition above about 30%; inactive means the rest.
SMILES,RecA intein inh,Mtb FBA inh,GDH-TPI counter-1,CCHFV vOTU inh,Mtb bLac sens,Mtb FBA inh conf,GDH-TPI counter-2
O=C(CCc1ccccc1)N[C@H]1[C@H](OC(=O)c2ccc3ccccc3n2)CCC[C@@]12C(=O)N(Cc1ccccc1)c1ccccc12,/,/,/,7.3,/,/,/
CCOC(=O)c1cc(-c2ccc(Cl)cc2)nc2onc(C)c12,0.1,/,/,/,-6.9,/,/
CCOC(=O)N1CCN(c2cc(C)c(C(C)=O)cc2F)CC1,0.4,-1.6,2.0,2.5,1.1,/,/
CCOC(=O)Cc1cc(=O)n2[nH]c(C)c(-c3ccccc3)c2n1,-0.8,38.9*,12.2,2.8,7.8,96.5*,77.4*
Fc1ccc(C2CC(c3ccco3)=NN2c2ccccc2)cc1 (stereo unspecified),-2.9,60.0*,7.7,-39.9,-3.4,+,+
Cc1c(C)n2c(SCC(=O)NC3CCCCC3)nnc2[nH]c1=O,-0.8,32.2*,4.2,1.5,0.8,-3.0,-4.4
COc1ccc2oc(C(=O)OCC(=O)NC3CCCCC3)c(C)c2c1,1.8,39.0*,10.2,-2.1,-10.1,89.8*,78.3*
COC(=O)c1c(-c2ccc(N(C)C)cc2)sc2ccc(OC)cc12,/,88.8*,8.5,-5.7,8.3,+,157.8*
O=C1c2ccccc2C(=O)N1/N=C/c1ccc(O)c(O)c1O,-5.7,0.0,28.2,/,/,/,/
Cc1ccc(-n2c(Cc3cccs3)nnc2SCc2ccc(Br)cc2)cc1,/,/,/,10.1,/,/,/
N=c1c(S(=O)(=O)c2ccc(F)cc2)cc2c(=O)n3ccccc3nc2n1CC1CCCO1 (stereo unspecified),-21.4,83.6*,6.6,-3.0,-2.6,96.9*,79.4*
COc1cc(C2Nc3ccccc3C(=O)N2c2ccc(Cl)cc2)c(Cl)cc1OCC(=O)O (stereo unspecified),-21.1,70.0*,0.0,-69.8,-5.9,115.4*,83.3*
Cc1cccc2c(C(=O)O)c3cccc(C)c3nc12,-52.8,94.9*,25.2,-107.4,-1.6,52.1*,54.6*
CCC(CO)Nc1ccn2nc(-c3cccc(Cl)c3)cc2n1 (stereo unspecified),/,30.7*,6.6,-22.7,/,28.1*,20.8*
CCOC(=O)c1cc(OC)c2cccc(CN3CCCC(C)(C(=O)NCCOC)C3)c2c1 (stereo unspecified),/,-0.1,7.1,-3.3,/,/,/
CCc1sc(C(=O)Nc2ccc(NC(C)=O)cc2)cc1C,-0.4,27.1*,2.3,-10.3,2.1,0.6,-0.1
Cc1cn2nc(N)c3ccccc3c2n1,/,41.7*,0.8,-17.9,-7.4,+,+
COc1ccc(N=c2cc(-c3ccc(O)cc3)oc3ccccc23)cc1,6.9,-4.7,8.4,5.6,98.5,/,/
CCCSc1ccccc1C(=O)N1CCN(C(=O)c2ccco2)CC1,-0.1,54.9*,11.6,19.1,2.2,+,+
O=C(CCCOc1ccc(Cl)cc1Cl)Nc1ccc(O)cc1C(=O)O,-37.1,30.2*,25.9,17.0,-1.8,+,+
CCCCCCc1cc2cc(S(=O)(=O)c3ccc(F)c(Cl)c3)c(=O)oc2cc1O,-112.3,8.3,-7.4,-11.8,-1.8,/,/
Cn1c(C(=O)N[C@@H](Cc2ccccc2)C(=O)NCCC(=O)O)cc2cc(Cl)ccc21,1.3,2.8,13.9,-6.4,9.0,/,/
O=C(NCCc1ccccc1)c1cnc2ccccn2c1=O,-1.8,105.2*,29.6,-112.0,1.2,113.0*,88.2*
CCOC(=O)CCC(NC(=O)c1ccc(NCN2C(=O)c3ccccc3C2=O)cc1)C(=O)OCC (stereo unspecified),0.6,8.4,7.1,11.1,10.7,/,/
CC(/C=N/NC(=O)CN1CCN(Cc2ccc(Cl)cc2)CC1)=C\c1ccco1,1.2,-0.6,30.3,13.9,3.2,/,/
N#Cc1ccc(/C=C2\CC3(OC(=O)c4ccccc4)CCCN2C3)cc1 (stereo unspecified),/,/,/,-1.6,/,/,/
CC1CCC(NC(=O)c2cc(S(=O)(=O)N(C)C)ccc2N2CCCC2)CC1 (stereo unspecified),-1.3,2.8,2.8,2.5,-1.0,/,/
COCc1cc(N2CCNC[C@@H]2C)ccc1N1C[C@@H](C)O[C@@H](C)C1,/,/,/,-6.2,/,/,/
